# Source: PubChem BioAssay
# USP8 inh: inhibitors of human USP8 deubiquitinase; purified USP8, Ub-rhodamine cleavage fluorescence, 30 min; inhibition, % at 20 µM; 4.2% of 47,000 active
# USP7 inh: inhibitors of human USP7 deubiquitinase. Ubiquitin carboxyl-terminal hydrolase 7 (Homo sapiens), Q93009. purified USP7, Ub-rhodamine cleavage fluorescence. inhibition, % at 20 µM. 0.3% of 47,000 active. AID 1645854, 2021
# USP17 block: inhibitors of human USP17 deubiquitinase | inhibition, % at 50 µM | 6.5% of 47,000 active | Ubiquitin carboxyl-terminal hydrolase 17-like protein 5 (Homo sapiens), A8MUK1 | purified USP17, Ub-rhodamine cleavage fluorescence, 3 h
# USP30 block: inhibitors of human USP30 deubiquitinase; inhibition, % at 25 µM; AID 1645860, 2021; purified USP30, Ub-rhodamine cleavage fluorescence; Ubiquitin carboxyl-terminal hydrolase 30 (Homo sapiens), Q70CQ3; 5.3% of 47,000 active
# USP10 block: inhibitors of human USP10 deubiquitinase; purified USP10, Ub-rhodamine fluorescence, 60 min; inhibition, % at 20 µM; AID 1645856, 2021; 1.1% of 47,000 active
# USP28 inh: inhibitors of human USP28 deubiquitinase. inhibition, % at 25 µM. purified USP28, Ub-rhodamine cleavage fluorescence, 30 min. 3% of 47,000 active. AID 1645857, 2021. Ubiquitin carboxyl-terminal hydrolase 28 (Homo sapiens), Q96RU2
# Numbers without * were called inactive; i = inactive; · = no result given. Most compounds without a hit are left out; they make up all but 13% or so of the library. No stated cut-off is given here; in the data, active means inhibition above about 30%; inactive means the rest.
SMILES,USP8 inh,USP7 inh,USP17 block,USP30 block,USP10 block,USP28 inh
CCOc1ccccc1NC(=O)Cn1ccn2nc(-c3ccc(OC)cc3)cc2c1=O,4,6,50*,43*,7,6
O=C(Cn1nnc2ccccc21)Nc1nc(-c2ccc3c(c2)CCN3C(=O)c2ccccc2F)cs1,77*,24,54*,11,50*,10
Cc1cccc(CN2CCC3(CC2)CCN(c2cnn(C)c2)C3=O)n1,5,2,0,16,3,7
O=c1ccc(-c2noc(Cc3cccc(Cl)c3)n2)c[nH]1,-46,-16,-6,-93,-8,68*
O=C(NCc1cccc(Br)c1)c1cc2ccccn2n1,6,6,15,25,0,30*
CC(C)CN1C[C@@H]2C(=O)NC3(CCN(C(=O)c4ccccc4)CC3)[C@@H]2C1,3,-3,-8,-14,-1,-12
CCn1cc2c(n1)C(COC)CN(C(=O)c1cc(C)nn1CC)C2 (centres undefined),-95,2,65*,54*,1,25
O=C(Nc1cccc(C(F)(F)F)c1)N1CCC2(CC1)Nc1ccccc1-n1cccc12,3,-139,21,43*,10,7
O=C(COC(=O)c1ccccc1OCc1ccccc1)Nc1cccc2ccccc12,28,8,23,49*,6,30*
CSc1nc(NCc2ccccc2)c2sc3nc(N4CCOCC4)c4c(c3c2n1)CC(C)(C)OC4,16,10,16,-15,6,-8
O=C(NCc1ccccc1)c1cc2occc2c(Nc2ccc(F)cc2)n1,-11,2,1,-17,18,-7
CC1Oc2ccccc2C(=O)N(Cc2ccc([N+](=O)[O-])cc2)C1=O (centres undefined),-72,-44,3,28,7,74*
CCc1ccc(NC(=O)CSc2ncc(S(=O)(=O)c3ccccc3)c(=O)[nH]2)cc1,2,9,27,38*,14,16
CN1C(=O)C2(CCN(C(=O)Nc3ccc(F)cc3)C2)c2ccccc21 (centres undefined),21,-17,2,-1,-1,0
CNC(=O)[C@@H]1CN(C(=O)c2ccncc2)C[C@H]1c1ccnc(N2CCCC2)n1,12,5,9,15,0,0
CCc1ccc(N2C(=O)c3ccccc3C2C(=O)NCc2ccccc2OC)cc1 (centres undefined),0,-39,68*,63*,8,23
O=C(Nc1ccc(-n2cccc2)cc1)c1ccc(F)cc1,20,6,12,28,6,4
CC1(C)O[C@@](C)([C@H]2CC3(CCN(C(=O)c4ccccc4)CC3)CO2)CC[C@@H]1O,2,2,-4,10,2,0
O=C(COC(=O)CCCN1C(=O)c2cccc3cccc(c23)C1=O)NC1CC1,3,4,9,13,4,12
C[C@]12C[C@@H](Cc3ccccc3)N(C(=O)c3cccc(Cn4cncn4)c3)[C@H]1CCCC(=O)N2,-4,-3,-5,-24,0,-7
Cc1cc(C)cc(NC(=O)C2CC(=O)Nc3nc4ccccc4n32)c1 (centres undefined),46*,12,-2,5,40*,-4
COc1cc(C(=O)Nc2cc(-c3ccc(F)c(F)c3)no2)cc(OC)c1OC,43*,0,-9,-22,0,-15
O=C(Cn1cccc1-c1nnc(C2CC2)o1)Nc1cccc(F)c1,0,0,32*,-8,-1,-1
CCCN(CC(=O)N1CCCc2ccccc21)S(=O)(=O)c1cccc(C(F)(F)F)c1,22,-20,3,14,6,15
CCOc1ccc(NC(=O)c2cnc(Nc3ccc(OC)cc3)c3ccccc23)cc1,7,7,8,-12,3,-14
SMILES,USP8 inh,USP7 inh,USP17 block,USP30 block,USP10 block,USP28 inh
Cc1ccc(-c2csc3ncnc(OCc4ccc(C#N)cc4)c23)cc1,7,-11,10,-23,-6,18
O=C(CCc1nnc2n(Cc3ccccc3)c(=O)c3ccccc3n12)N1CCN(c2ccccn2)CC1,17,-3,35*,60*,3,26
CCCN1CCC2(CC1)Cc1ccccc1CN(S(C)(=O)=O)C2,-94,-4,·,-38,-10,-21
COc1ccccc1-n1nnc(C(=O)N2CCCC2)c1-c1ccccn1,13,7,3,4,0,0
Cc1cc(NC(=O)CSc2nnc(-c3ccc4c(c3)OCCO4)o2)no1,31*,0,11,0,-4,-11
CCCN1CCN(C(=O)c2cn3nc(OCC)ccc3n2)CC1,-2,2,2,-11,0,-11
CNc1nc2c(c(=O)n1-c1ccccc1)CN(C(=O)Cc1ccccc1)CC2,3,7,5,5,3,4
Cc1ccc(NC(=O)CCc2nnc(C(=O)Nc3ccccc3)s2)cc1C,-14,-82,39*,-66,-9,0
Cc1cccc(C(=O)Nc2ccccc2Sc2nc3c(c(=O)n(C)c(=O)n3C)n2C)c1,19,-2,33*,71*,-2,31*
O=C(O)c1cn(-c2ccccc2)nc1-c1cccc([N+](=O)[O-])c1,3,-5,-28,0,5,-12
COc1ccccc1CNC(=O)c1ccc([N+](=O)[O-])c(-c2cnn(C(C)C)c2)c1,-153,1,-13,7,6,7
O=C(NC1CCCc2ccccc21)c1ccc(Br)o1 (centres undefined),16,-4,2,-43,-8,-18
Cc1ccc2c(c1)[nH]c1c(N3CCc4ccccc4C3)ncnc12,35*,6,43*,-53,3,6
Cc1cc(NC(=O)C2(c3ccc(F)cc3)CCCC2)n(-c2nc3ccccc3[nH]2)n1,70*,10,0,-5,11,0
COc1cc(C(=O)NCCc2nc3ccccc3n2Cc2ccccc2F)cc(OC)c1OC,0,-82,0,9,1,7
O=C(NCCc1ccc(F)cc1)c1cc2c([nH]c1=O)CCCC2,2,0,42*,-1,1,-12
N#Cc1ccc(OCc2noc(-c3ccc(F)cc3)n2)cc1,38*,5,7,-14,1,23
OC(c1ccc2c(c1)OCO2)c1ncc(-c2ccc3ccccc3c2)[nH]1 (centres undefined),40*,3,1,-30,-6,-2
CC(=O)Nc1ccc(-n2cnc(C(=O)N3CCCC(C)C3)c2)nc1 (centres undefined),15,2,11,41*,0,6
CC(=O)N1CCC(N[C@H]2C[C@@H](Cc3cc(-c4ccccc4)on3)C2(C)C)CC1,-4,-7,-18,-10,-2,-13
